# Measurements reported in the supplement of paper PMC5407854, “Inhibitor of ppGalNAc-T3-mediated O-glycosylation blocks cancer cell invasiveness and lowers FGF23 levels” (eLife, 2017).
# In all, about 1,700 compounds were measured (“T3 sensor activation Q score (MG/GFP ratio z-score vs DMSO controls)”: median about 0.25, highest 2% from about 1.9 on). The list comes from a sample in which the highest values are over-represented; it also holds similar structures and randomly drawn compounds.
# Test system: ppGalNAc-T3 sensor
# Assay: T3 sensor activation Q score (MG/GFP ratio z-score vs DMSO controls) (SD units); higher = more sensor activation (inhibition of ppGalNAc-T3 glycosylation)
# Conditions: HEK293 sensor cells; 10 µM; 6 h
# Experimental: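 Cells were treated with compound at 10 uM for 6 h, then MG/GFP ratio was read by flow cytometry (10,000 cells per well, duplicate wells). Q = (R - R_neg)/SD_neg relative to DMSO vehicle controls; the signal rises when the glycosyltransferase is inhibited.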
row,SMILES,T3 sensor activation Q score
1,CCOC(=O)Cc1csc2nc(-c3ccccc3)nn12,0.25
2,CCOc1ccc(NC(=O)C2CCCN(C)C2)cc1 (stereo not drawn),0.6
3,COC1=C[C@@H](C)[C@@H]2C[C@H]3OC(O)C[C@H]4C(C)=C(OC)C(=O)[C@H]([C@@]2(C)C1=O)[C@@]34C (stereo partly drawn),0.4
4,O=C1OCC/C1=C\NCCCCCCCCN/C=C1\CCOC1=O,1.2
5,COC(=O)c1cc2c(n1S(=O)(=O)c1ccc(C)cc1)C(=O)C(=O)c1[nH]cc(C(=O)OCc3ccccc3)c1-2,0.25
6,OC(COc1ccc(Cl)cc1)CN1CCN(c2cccc(Cl)c2)CC1 (stereo not drawn),-0.65
7,Clc1cc2c(nn1)Nc1ccccc1S2,0.2
8,C#Cc1cccc(NC(=O)c2ccc(Cl)cc2Cl)c1,-0.65
9,Cc1nc(C(N)=O)nc2ccccc12,0.2
10,COc1cc2c(c(OC)c1O)C(=O)CO2,1.55
11,CC1(C)N=C(N)NC(=NCCCOc2ccc([N+](=O)[O-])cc2)N1,0.35
12,Cn1c(=O)c2[nH]c(N3CCCCC3)nc2n(C)c1=O,1.9
13,CSc1cccc(NC(=O)Nc2ccccc2C(N)=O)c1,0.9
14,Cc1c(-c2ccccc2)n(O)[n+]([O-])c1-c1ccccc1,0.7
15,Cn1c(N)c(C(=O)/C=C/c2ccccc2)c(=O)[nH]c1=O,1.7
16,Cn1c(CO)cnc1-c1ccccc1,0.3
17,O=C(Nc1cccc([N+](=O)[O-])c1)c1cccc(C(=O)Nc2cccc([N+](=O)[O-])c2)c1,-0.25
18,O=S(=O)(c1ccc2c(c1)CCCN2)N1CCC[C@H]2CCCC[C@@H]21,0.2
19,O=C(/C=C/c1ccccc1)CC(c1ccccc1)N1CCOCC1 (stereo not drawn),0.15
20,Nc1cc(=O)[nH]c2ncnn12,-0.15
21,O=C(O)C1OCC2(CO1)COC(C(=O)O)OC2 (stereo not drawn),0.6

row,SMILES,T3 sensor activation Q score
1,Cc1ccc(NC(=O)c2ccc(CN3CCN(C)CC3)cc2)cc1Nc1nccc(-c2cccnc2)n1,-1.55
2,O=C(O)CCC(=O)c1ccc2ccc3cccc4ccc1c2c34,1.75
3,O=S1(=O)CSCS(=O)(=O)C1,-0.85
4,CC(=O)NC1(C(=O)O)CCCC1,-1.1
5,CCCc1nc2c([nH]1)c(=O)n(C)c(=O)n2C,-0.95
6,Cc1cnc2cc(Cl)ccc2c1SCC(=O)O,0.5
7,O=c1cc(-c2cccnc2)oc2c1ccc1ccccc12,1.25
8,COc1ccc(OC)c(NC(=O)c2cc3oc4ccccc4c3cc2O)c1,-1.55
9,C[C@@H]1O[C@@H](Oc2c(-c3cc(O)c(O)c(O)c3)oc3cc(O)cc(O)c3c2=O)[C@H](O)[C@H](O)[C@H]1O,0.05
10,CCOC(=O)c1c(O)cc(C)[nH]c1=O,-0.85
11,CC(C)CC(NC(=O)OCc1ccccc1)C(=O)NC(Cc1c[nH]c2ccccc12)C(=O)O (stereo not drawn),-0.85
12,Cc1ccc2c(c1)c1ccc3c(c1n2C)C(=O)C=CC3=O,-1.5
13,CC1(c2ccccc2)O[C@@H]2C[C@H]3[C@@H]4CCC5=CC(=O)C=C[C@]5(C)[C@@]4(F)[C@@H](O)C[C@]3(C)[C@]2(C(=O)CO)O1 (stereo partly drawn),3.35
14,Cc1ccc(N=Nc2c(O)c3ccccc3[nH]c2=O)c(S(=O)(=O)N(C)C)c1,0.95
15,COCC(=O)OC1CCn2c1nc1c2C(=O)C(C)=C(NC(C)=O)C1=O (stereo not drawn),-0.35
16,NC1=C(O)C(=O)C(c2ccccc2)O1 (stereo not drawn),0.05
17,CCOc1ccc(NC(=S)NC(=O)c2ccco2)cc1,-1.05
18,CN(C)c1ccc(N=Nc2ccccn2)cc1,-0.95
19,COC(=O)CC1OCC=C2CN3CCC45C6=CC(=O)C(=O)C([N+](=O)[O-])=C6NC4C1C2CC35 (stereo not drawn),-0.2
20,CCOC(=O)c1cc2c(OC)c(OC)ccc2c2[nH]cc(C#N)c(=O)c12,0.7
21,Cc1ccc(C(=O)Nc2ccc(CN3CCN(C)CC3)c(C(F)(F)F)c2)cc1C#Cc1cnc2cccnn12,1.9

row,SMILES,T3 sensor activation Q score
1,CCC(C)NC(=O)c1cccc(C)c1 (stereo not drawn),1.35
2,CCOC(=O)/C=C/c1ccc(C(=O)OCC)[nH]1,-1.5
3,CC(C)(C)n1nc(C2CC2)cc1NC(=O)Nc1ccccc1,0.25
4,CC(=O)NCCCOc1ccc([N+](=O)[O-])cc1Cl,-0.6
5,CC(C)(C)NC(=O)c1ccc(C(=O)NC(C)(C)C)cc1,-0.4
6,Nc1ccc(C(=O)Nc2cccc(N)c2)cc1,-1.35
7,O=C(NN1CCCCC1)NN1CCCCC1,1.35
8,CCOc1ccc(/C=C2\CCc3ccccc3C2=O)cc1,1.85
9,Clc1nnc2c3ccccc3ccn12,0.05
10,COc1ccc(NC(=O)CC(C)=O)c(OC)c1,-0.1
11,Cn1nc(SCc2ccccc2)c(=O)n(C(c2ccccc2)c2ccccc2)c1=O,-0.65
12,O=C(Nc1ccc2ncccc2c1)Nc1ccc2ncccc2c1,0.15
13,Cc1ccc(NC(=O)Nc2ccccc2C(N)=O)cc1,-0.95
14,O=C(O)C(=O)Nc1ncn[nH]1,-1.75
15,O=C(Nc1cccc2ccccc12)c1ccccc1,-0.45
16,N#CC1=CC2CN(Cc3ccccc3)C1C1C(=O)N(c3ccccc3)C(=O)C21 (stereo not drawn),0.45
17,Oc1ccccc1Nc1ccccn1,1.75
18,S=c1[nH]cc2cnccn12,-1.4
19,O=C1/C(=C\c2ccc([N+](=O)[O-])cc2)CCc2ccccc21,0.4
20,O=C(c1ccccc1)C1C(c2ccccc2)C1[N+](=O)[O-] (stereo not drawn),1.7
21,CNNCc1ccc(C(=O)NC(C)C)cc1,1.85
